Over roughly 68,000 sequences, “fluorescence intensity (a.u.)” has its median near 9,100; the highest 2% begin near 16,000. Shown is part of a subset that was picked to be rich in the highest values.

Sequence of OsWRKY34 (Q0JBA9 entry or part of it): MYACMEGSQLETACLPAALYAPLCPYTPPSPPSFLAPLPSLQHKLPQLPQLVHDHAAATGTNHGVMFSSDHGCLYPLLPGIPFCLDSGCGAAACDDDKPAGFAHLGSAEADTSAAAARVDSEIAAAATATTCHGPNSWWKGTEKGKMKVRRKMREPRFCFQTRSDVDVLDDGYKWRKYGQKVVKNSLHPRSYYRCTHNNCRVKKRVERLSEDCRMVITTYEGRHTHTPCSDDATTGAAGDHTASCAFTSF

For the test, the target named is OsWRKY34 (Oryza sativa, UniProt Q0JBA9 1-250). The experiment in a line: protein-binding microarray (RPBM); PBS, 2% BSA, 51.3 ng/ul salmon testes DNA, 50 uM zinc acetate, 200 nM TF, 25 C, 1 h; high values mean tight binding. As to conditions: protein: recombinant; tags: N-terminal polyhistidine and DsRed monomer fusion (pET32a); label: CyDye5-dUTP incorporated in the synthesized complementary strand; 3' TTTTT single-stranded linker to array surface; dsDNA, one strand shown. The procedure, abridged:
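Binding signal here means per-feature fluorescence intensity in arbitrary units. The values were read on an Axon 4000B scanner after a custom Agilent array, double-stranded by primer extension with Cy5-dUTP, was incubated with 200 nM protein at 25 °C for 1 h in PBS with 2% BSA, salmon testes DNA and 50 µM zinc acetate, then washed. The proteins were transcription factors with an N-terminal polyhistidine tag and DsRed, expressed in E. coli BL21-CodonPlus and purified on Ni–NTA.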
Turning to “CTTCTCCTGCTTGTTTCCTTGTCTTGTGGTGCATCACATCCGGAGTCACCTAGTGCAG”, the binding signal is 8810 fluorescence intensity (a.u.).

For the sequence “TTAGCACATGTTTGACCGTTCGTCTTATTCAAAATTTTTTCGGAGTCACCTAGTGCAG”, the binding signal was 12600 fluorescence intensity (a.u.).

Turning to “GGTTTCGGTCTCGGTTTTTTCGGTTCGGTTCTTCGGTTCGCGGAGTCACCTAGTGCAG”, the binding signal was 9660 fluorescence intensity (a.u.).

On to “TCCGTTCCATCGTAATCCTTCTCCGATCCGAATTTGCTTCCGGAGTCACCTAGTGCAG”, for which the binding signal was 9120 fluorescence intensity (a.u.).

For “GTGGGTGGTTGGTGGTGGTGGTGGTGGTGGTGATCTTTGGCGGAGTCACCTAGTGCAG”, the binding signal was 23900 fluorescence intensity (a.u.).

In the case of “CATCCTCCTTCCGGAACCTTCTAGAAGGTTCTCCTCGTACCGGAGTCACCTAGTGCAG”, the binding signal was 8530 fluorescence intensity (a.u.).

With “ACTTTATTACACACATAAACTTTCAACTTTACCGTCACATCGGAGTCACCTAGTGCAG”, the binding signal was 9420 fluorescence intensity (a.u.).

As for “TTTAGTACGTGTTTGACCATTCGTCTTATTAAAAAAATTTCGGAGTCACCTAGTGCAG”, the binding signal is 9130 fluorescence intensity (a.u.).

As to “TCCGGAGTCTGCACCCATCTTCCCCACGTGCGCGCCCATCCGGAGTCACCTAGTGCAG”, the binding signal is 8980 fluorescence intensity (a.u.).

Take “TAAGGTTTCTTCTGGGATCATTACATATACCTATATGGTTCGGAGTCACCTAGTGCAG”: the binding signal is 8100 fluorescence intensity (a.u.).

“CTTAGCTCGTATGTAGACTTTTGATGGCTTAATCCTATTTCGGAGTCACCTAGTGCAG”: the binding signal is 8550 fluorescence intensity (a.u.).

For “CTCTTTTTTTTTCTTCCACTACGCTCCAAAACTTCTCTCCCGGAGTCACCTAGTGCAG”, the binding signal was 8790 fluorescence intensity (a.u.).

Turning to “AAGAGACTTCTATATCTCTATATCCTTCTTATTTGCGTCCCGGAGTCACCTAGTGCAG”, the binding signal was 8080 fluorescence intensity (a.u.).

For the sequence “CAACATCTTCTTTAGTTGCTCACACTTTTTCTTAGAATCACGGAGTCACCTAGTGCAG”, the binding signal is 8340 fluorescence intensity (a.u.).

Turning to “GTATGACGCCGTTGACTTTTTGGCCAACGTTTGACCATTCCGGAGTCACCTAGTGCAG”, the binding signal was 41500 fluorescence intensity (a.u.).

For “CTATAAATACACGACGTCTCTCCGCTGGCTTACACACAACCGGAGTCACCTAGTGCAG”, the binding signal was 10100 fluorescence intensity (a.u.).

“TTGACGCCGTTGACTTTTCTAAACATATTTGACTATTCGTCGGAGTCACCTAGTGCAG”: the binding signal was 22300 fluorescence intensity (a.u.).

Turning to “CTAGGAGGAGGATTAGTTCTTGCGCATCGCTTCTGAGCTCCGGAGTCACCTAGTGCAG”, the binding signal was 8200 fluorescence intensity (a.u.).

For the sequence “AATGTATGACGCCGTTGACTTTTTGACCAACGTTTGACTACGGAGTCACCTAGTGCAG”, the binding signal is 36100 fluorescence intensity (a.u.).

On to “CTCAGTATTGGGTTGGGTGGTGGTGGCGGCGGTGGCAGTGCGGAGTCACCTAGTGCAG”, for which the binding signal is 13700 fluorescence intensity (a.u.).

Take “TTTCAGAGCTATTTGGCCTTTAATACACTTTCCTATTAAGCGGAGTCACCTAGTGCAG”: the binding signal is 8710 fluorescence intensity (a.u.).

As for “TCGACAATGTCACTCCATCATATCATGGCCAAAATATAACCGGAGTCACCTAGTGCAG”, the binding signal is 8140 fluorescence intensity (a.u.).

Regarding “ACCACCACCCTGATGGATCTTGGCTCTAGCTCCTGGTTTTCGGAGTCACCTAGTGCAG”, the binding signal is 8110 fluorescence intensity (a.u.).

As to “ATTTGTTTCTAAATATTTGACACCGTTGACTTTTTAGCACCGGAGTCACCTAGTGCAG”, the binding signal was 24100 fluorescence intensity (a.u.).

Regarding “GTGTAGATTGATTGGTTCTTGGTGGTGGTGGTGGTGGATCCGGAGTCACCTAGTGCAG”, the binding signal is 22200 fluorescence intensity (a.u.).

Turning to “CTCTGACCATATATCACGTTCTACGTCCAGGTCAAATCACCGGAGTCACCTAGTGCAG”, the binding signal was 8730 fluorescence intensity (a.u.).

“CATTGACTTTTTCTCACATATTTGTCCATTCGTCTTATTACGGAGTCACCTAGTGCAG”: the binding signal is 16100 fluorescence intensity (a.u.).

Take “TTGCTCACCAGAGCTACTACTACCGGTCTGTCACGCTCACCGGAGTCACCTAGTGCAG”: the binding signal is 9180 fluorescence intensity (a.u.).

In the case of “CTCTGCTCAGTGCTGCTCACTGCCTCACTCACACTGTCACCGGAGTCACCTAGTGCAG”, the binding signal was 11000 fluorescence intensity (a.u.).

For “AGAATTACTGCTGCTTTATTTACTTTTCTTCCATTGGTTTCGGAGTCACCTAGTGCAG”, the binding signal is 13000 fluorescence intensity (a.u.).

On to “GTTCCAAAATTTTTCTTTAAACTTCCAACATTTTCATCACCGGAGTCACCTAGTGCAG”, for which the binding signal is 9190 fluorescence intensity (a.u.).

As to “CCTTACCGTACAAGGGAGGAGGAGGTGGTGGTGGTGGAGGCGGAGTCACCTAGTGCAG”, the binding signal is 13000 fluorescence intensity (a.u.).

For “GTGGGGATTGGGTAGGAGAAGGAGTGGGGAATTAGGTTAGCGGAGTCACCTAGTGCAG”, the binding signal is 12200 fluorescence intensity (a.u.).

On to “CTCTTAGCAATGCTGACTGGTCCGATCAAAGTCAACGGTTCGGAGTCACCTAGTGCAG”, for which the binding signal was 8730 fluorescence intensity (a.u.).

As for “TTCCTCTTCTCTTCTCGTCTCTTGTAGTAGTATATATTTACGGAGTCACCTAGTGCAG”, the binding signal is 8430 fluorescence intensity (a.u.).

Turning to “TCTCCCTTTCATTTTTATGTATGTTGGAATTATTTTTGTTCGGAGTCACCTAGTGCAG”, the binding signal was 8590 fluorescence intensity (a.u.).

On to “GCGGCCGGCCGAGGGGTGGGAGCCGTCCGATCGCGGCGCGCGGAGTCACCTAGTGCAG”, for which the binding signal was 8550 fluorescence intensity (a.u.).

As for “TGCGTTTATTTATACCGTTGTCCTCGCGTACTGTTTTATTCGGAGTCACCTAGTGCAG”, the binding signal was 19400 fluorescence intensity (a.u.).

Turning to “AAGTTATAAGATGTTTTGACTTTGGTCAAAGTCAAACTGCCGGAGTCACCTAGTGCAG”, the binding signal is 14600 fluorescence intensity (a.u.).

Take “TCGTCCGCTGCAGCCGCTCGCTAGCTAGTAGCTATAGCTACGGAGTCACCTAGTGCAG”: the binding signal was 8160 fluorescence intensity (a.u.).

Regarding “ACTCTATTTAGATATTTTCCCACGCATCCGTCTCCTCCTCCGGAGTCACCTAGTGCAG”, the binding signal was 9420 fluorescence intensity (a.u.).

As for “CTCCGCCGCCACGCTCGCCCGCTGTTTGCTCCGTCCGCAGCGGAGTCACCTAGTGCAG”, the binding signal is 8350 fluorescence intensity (a.u.).
